Compounds without any hit were thinned out: in the full panel of roughly 83,000, 20% have a hit.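 Interpretation: 100, growth as untreated; towards 0, rising growth inhibition; 0, no net growth; 0 to -100, cell death. Compounds scoring below 10 were considered active.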 Calls of active or inactive are those of the source.
These molecules were tested on HL-60(TB) leukemia (assay: NCI-60 one-dose screen, 48 h (100 = growth as untreated, 0 = no growth, -100 = all killed)). Settings: 10 µM unless noted.

**Q.** `C=C(C)[C@@H]1CC[C@]2(C(=O)NCCNCCNCCN)CC[C@]3(C)[C@H](CC[C@@H]4[C@@]5(C)CCC(=O)C(C)(C)[C@@H]5CC[C@]43C)[C@@H]12` was tested. Which growth did it give?
**A.** Its growth is -35.6% [100 µM] (active).

**Q.** For `CC[N+](CC)=c1ccc2nc3c(cc(N)c4ccccc43)oc-2c1`, which growth is on record?
**A.** The growth was -55.6% (active).

**Q.** With `CN(C)CCCCNc1ccc(NCCCCN(C)C)c2c1C(=O)c1c(O)ccc(O)c1C2=O` as the molecule, how does the growth read?
**A.** The growth was 24.6% (inactive).

**Q.** With `Cc1ccc(NCCN(C)CC(C)O)c2c(=O)c3ccccc3sc12` (stereo not given) as the molecule, how does the growth read?
**A.** Its growth is 31.3% (inactive).

**Q.** How did the growth turn out when `O=C(CCN1C(=O)c2ccccc2C1=O)Nc1ccc(Cl)cc1` was run?
**A.** The growth was 105% (inactive).

**Q.** With `COC(=O)N[C@H]1CCc2c(Cl)c(OC)c(OC)c(OC)c2-c2ccc(SC)c(=O)cc21` as the molecule, how does the growth read?
**A.** Its growth is -42.4% (active).

**Q.** How did the growth turn out when `C=C1CCC2C3(C)COC(c4ccccc4Br)OC3CCC2(C)C1C/C=C1/C(=O)OCC1OC(C)=O` (stereo not given) was run?
**A.** The growth was -48.7% (active).

**Q.** Which growth does the source give for `C#CCOCC1CN(C)C(=O)O1` (stereo not given) here?
**A.** Its growth is 89.4% (inactive).

**Q.** Which growth does the source give for `NC1=NC(=O)NC1(c1ccccc1)c1ccccc1` here?
**A.** Its growth is 98.4% (inactive).

**Q.** With `CCCCCCn1c(-c2ccc(C(=O)O/N=C(\N)c3ccc4c(c3)OCO4)cc2)nc(-c2ccccc2)c1-c1ccccc1` as the molecule, how does the growth read?
**A.** The growth was -51.1% (active).

**Q.** Which growth does the source give for `NC(=S)Nc1ccc2c(c1)Cc1ccccc1-2` here?
**A.** The growth was 77.4% (inactive).

**Q.** `COc1cc(C(O)C2C(=O)OCC2C2(c3ccc4c(c3)OCO4)SCCCS2)cc(OC)c1OC` (stereo not given) was tested. Which growth did it give?
**A.** Its growth is 91.8% (inactive).

**Q.** Which growth does the source give for `C=C(CO)[C@@H]1CC[C@]2(COC3CCCCO3)CC[C@]3(C)[C@H](CC[C@@H]4[C@@]5(C)C=C(C=O)C(=O)C(C)(C)[C@@H]5CC[C@]43C)[C@@H]12` (stereo not given in full) here?
**A.** The growth was -59.8% (active).

**Q.** Which growth does the source give for `CCCCCCNC(=O)Oc1ccc(/C(=C(\C)c2ccc(Cl)cc2)c2ccc(OCCN(CC)CC)cc2)cc1` here?
**A.** Its growth is 44.3% (inactive).

**Q.** `COc1cc(-c2nc(Nc3nc4ccccc4s3)[nH]c(=O)c2C#N)cc(OC)c1O` was tested. Which growth did it give?
**A.** Its growth is 98% (inactive).

**Q.** Which growth does the source give for `O=c1cc(CSc2nnc(-c3ccccc3)n2-c2ccc(F)cc2)c2ccc3ccccc3c2o1` here?
**A.** Its growth is 99.5% (inactive).

**Q.** For `Cc1c(Cl)cccc1NC(=O)c1sc2nc3c(cc2c1N)CCCC3`, which growth is on record?
**A.** The growth was 5.57% (active).

**Q.** Which growth does the source give for `N#C/C(Sc1nc2sc3c(c2c(=O)n1Cc1ccccc1)CCCC3)=C1/SC=C(c2ccc(Cl)cc2)N1c1ccccc1` here?
**A.** Its growth is 84.3% (inactive).

**Q.** With `CC1=NN(c2ccccc2)C(=O)C1C(=O)c1ccccc1` (stereo not given) as the molecule, how does the growth read?
**A.** Its growth is 68.5% (inactive).

**Q.** How did the growth turn out when `N=C(N)c1ccc(-c2ccc(-c3cncc4ccccc34)s2)s1` was run?
**A.** Its growth is 13.6% (inactive).

**Q.** With `CC(C)(C)OC(=O)c1ccc(NCc2cc(O)ccc2O)cc1` as the molecule, how does the growth read?
**A.** Its growth is -39.3% (active).

**Q.** `COc1cccc(-c2cc(-c3ccc(Nc4nc(Nc5ccc(Cl)cc5)nc(Nc5ccc(Cl)cc5)n4)cc3)nc(N)c2C#N)c1` was tested. Which growth did it give?
**A.** The growth was 24.5% (inactive).

**Q.** With `N#Cc1nc(-c2ccccc2)oc1S(=O)(=O)N1CCN(c2ccccc2)CC1` as the molecule, how does the growth read?
**A.** The growth was 75.6% (inactive).

**Q.** Which growth does the source give for `O=C1/C(=C/c2ccc(F)cc2)CN(C(=O)CCN2CCC(=NO)CC2)C/C1=C\c1ccc(F)cc1` here?
**A.** The growth was -8.33% (active).

**Q.** How did the growth turn out when `O=c1c(/C=C/c2ccco2)nnc2sc(Nc3ccc(Cl)cc3)nn12` was run?
**A.** The growth was 101% (inactive).

**Q.** `C=C1C(=O)O[C@H]2[C@H]1CC/C(CNS(=O)(=O)c1ccc3ccccc3c1)=C\CC[C@@]1(C)O[C@@H]21` was tested. Which growth did it give?
**A.** The growth was -48.4% (active).

**Q.** `CCOC(=O)[C@@H]1CCCN(S(=O)(=O)c2ccc(S(=O)(=O)N(CC)CC)c(F)c2)C1` was tested. Which growth did it give?
**A.** Its growth is 81.4% (inactive).

**Q.** How did the growth turn out when `COc1ccc(CN(c2ccc(C)cc2)C2OC(=O)c3ccccc32)cc1OC` (stereo not given) was run?
**A.** Its growth is 96.9% (inactive).

**Q.** With `COc1cc(/C=C/C(=O)c2ccc(Oc3ncnc4ccccc34)cc2)cc(OC)c1OC` as the molecule, how does the growth read?
**A.** Its growth is 54.3% (inactive).

**Q.** `COc1ccc(/C=C/C(C)=N/OCC(=O)O)cc1` was tested. Which growth did it give?
**A.** Its growth is 89.1% (inactive).

**Q.** `CC(C)(C)c1ccc(OCCOC(=O)CBr)cc1` was tested. Which growth did it give?
**A.** The growth was 75.2% (inactive).

**Q.** For `COc1cc(/C=C/C(=O)c2c(C)oc3nc[nH]c(=O)c23)cc(OC)c1OC`, which growth is on record?
**A.** Its growth is 65.9% (inactive).

**Q.** Which growth does the source give for `O=C(N/N=C\c1ccc(-c2ccc(Br)cc2)o1)c1cc2oc(-c3cccc(C(F)(F)F)c3)cc2[nH]1` here?
**A.** The growth was 146% (inactive).

**Q.** How did the growth turn out when `COc1cc(C(=O)/C=C/c2cc(C(=O)c3cc(OC)c(OC)c(OC)c3)ccc2OC)ccc1N` was run?
**A.** Its growth is 3.92% (active).

**Q.** For `COc1cc([C@@H]2c3cc4c(cc3[C@H](SC(=N)N)[C@H]3COC(=O)[C@H]23)OCO4)cc(OC)c1OC`, which growth is on record?
**A.** Its growth is -18.8% (active).

**Q.** With `O=C1O[C@@H](c2ccccc2Cl)[C@@H]2c3cc4c(cc3CCN12)OCO4` as the molecule, how does the growth read?
**A.** The growth was 92.1% (inactive).

**Q.** For `COc1ccc(C(=O)/C=C/c2cc(-c3cc(OC)c(OC)c(OC)c3)n[nH]2)cc1`, which growth is on record?
**A.** The growth was 23.2% (inactive).

**Q.** How did the growth turn out when `CNCCOc1nc2c3cnccc3cc(-c3cc(OC)c(OC)c(OC)c3)c2c2ccncc12` was run?
**A.** The growth was -25.8% (active).

**Q.** With `COc1ccccc1Nc1nnc(COc2ccc(CNC(=O)CCCC/C=C/C(C)C)cc2OC)o1` as the molecule, how does the growth read?
**A.** The growth was 81.1% (inactive).

**Q.** How did the growth turn out when `CC(C)COc1nc2c(c(=O)n(C)c(=O)n2C)n1C` was run?
**A.** The growth was 97% (inactive).

Reference: PubChem BioAssay (NCI)
